# Test results reported in the supplement of paper PMC12024424.
# Where a name gives a salt, the structure may show the parent alone.
# Tested on: Staphylococcus aureus Sa2 (MRSA, cystic fibrosis isolate)
# Test: growth reduction vs untreated control (viable cell count); higher = stronger antibacterial activity; extreme values may be limits of the assay
# Conditions: 0.1 mM; 24 h
# Method: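 Single-dose screen of the MedChem Express Drug Repurposing Library (0.1 mM, 1% DMSO) against planktonic MRSA S. aureus Sa2 (CF isolate) in TSB in 96-well plates, 37 °C aerobic, 24 h. Assays were run in triplicate and repeated twice.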
row,SMILES,growth reduction [%]
1,Cc1cc(C)cc([C@@H]2CCCN2Cc2ccc(Oc3ccc(C(N)=O)cc3F)cc2)c1 [Aticaprant],100
2,CCCCCCCCCCCC1=C(O)C(=O)C=C(O)C1=O [Embelin],100
3,CC(C)(C)c1cc(C(C)(C)C)c(NC(=O)c2c[nH]c3ccccc3c2=O)cc1O [Ivacaftor],99
4,CCCCCCCCCCCCCCCCOP(=O)([O-])OCC[N+](C)(C)C [Miltefosine],100
5,O=C(Nc1ncc(SCCN2CCCC2)s1)[C@]1(c2ccc(S(=O)(=O)C3CC3)cc2)C[C@H]1C1CCCCC1 [Globalagliatin],100
6,CC(=C(CCOC(=O)C(C)C)SSC(CCOC(=O)C(C)C)=C(C)N(C=O)Cc1cnc(C)nc1N)N(C=O)Cc1cnc(C)nc1N (stereo in doubt) [Sulbutiamine],97
7,CCC(c1ccccc1)c1c(O)c2ccccc2oc1=O (stereo not given) [Phenprocoumon],95
8,C=C[C@@H]1C[C@]1(NC(=O)[C@@H]1C[C@@H](Oc2ncc(OC)c3ccc(Cl)cc23)CN1C(=O)[C@@H](NC(=O)OC(C)(C)C)C(C)(C)C)C(=O)NS(=O)(=O)C1CC1 [Asunaprevir],100
9,O=c1oc2ccccc2c(O)c1Cc1c(O)c2ccccc2oc1=O [Dicoumarol],100
10,CCCCCCCCOc1ccccc1C(=O)Nc1ccc(C(=O)OCC[N+](C)(CC)CC)cc1 [Otilonium (bromide)],100
11,Cc1nc(C(=O)NCC(=O)O)c(O)c2ccc(Oc3ccccc3)cc12 [Roxadustat],98
12,Cc1cc(Nc2ncc(Cl)c(Nc3ccccc3S(=O)(=O)C(C)C)n2)c(OC(C)C)cc1C1CCNCC1 [Ceritinib dihydrochloride],100
13,COc1cccc(Nc2ncnn3ccc(CN4CC[C@@H](N)[C@H](O)C4)c23)c1,94
14,Cc1cc(C2CCCCC2)n(O)c(=O)c1 [Ciclopirox (olamine)],100
15,Nc1ccn([C@@H]2O[C@H](CO)[C@@H](O)C2(F)F)c(=O)n1 [Gemcitabine (hydrochloride)],100
16,O=C(NC1CCN(CCCCC2(C(=O)NCC(F)(F)F)c3ccccc3-c3ccccc32)CC1)c1ccccc1-c1ccc(C(F)(F)F)cc1 [Lomitapide],100
17,COc1cc(NS(C)(=O)=O)ccc1Nc1c2ccccc2nc2ccccc12 [Amsacrine (hydrochloride)],100
18,OCCN1CCN(CCCN2c3ccccc3Sc3ccc(Cl)cc32)CC1 [Perphenazine],100
19,CSc1ccc(OCc2ncc([N+](=O)[O-])n2C)cc1 [Fexinidazole],93
20,OCCN1CCN(CC/C=C2/c3ccccc3Sc3ccc(C(F)(F)F)cc32)CC1 [Flupentixol dihydrochloride],100

row,SMILES,growth reduction [%]
1,CC[C@H](C)C(=O)O[C@H]1C[C@@H](C)C=C2C=C[C@H](C)[C@H](CC[C@@H]3C[C@@H](O)CC(=O)O3)[C@H]21 [Lovastatin],100
2,CCN(C/C=C\c1ccc(C2CCCCC2)c(Cl)c1)C1CCCCC1,99
3,COc1cc(F)c(F)c(Nc2ccc(I)cc2F)c1NS(=O)(=O)C1(C[C@H](O)CO)CC1 [Refametinib],100
4,Oc1c(I)cc(Cl)c2cccnc12 [Clioquinol],100
5,C=C[C@@](C)(/C=C/c1ccc(O)cc1)CCC=C(C)C [Bakuchiol],100
6,C=C[C@@H]1C[C@]1(NC(=O)[C@@H]1C[C@@H]2CN1C(=O)[C@H](C(C)(C)C)NC(=O)O[C@@H]1C[C@H]1CCCCCc1nc3ccc(OC)cc3nc1O2)C(=O)NS(=O)(=O)C1CC1 [Grazoprevir],100
7,CCOc1cc2ncc(C#N)c(Nc3ccc(F)c(Cl)c3)c2cc1NC(=O)/C=C/CN(C)C [Pelitinib],97
8,C=CC(=O)Nc1cc(Nc2nccc(-c3cn(C4CC4)c4ccccc34)n2)c(OC)cc1N(C)CCN(C)C [Almonertinib],100
9,CC(=O)Oc1cc(C)c(OC(C)=O)c2ccccc12 [Vitamin K4],97
10,CCN1CCN(Cc2ccc(-c3cc4c(N[C@H](C)c5ccccc5)ncnc4[nH]3)cc2)CC1,100
11,O=C(O)C1(c2ccc(-c3ccc(Cl)c(Cl)c3)c(F)c2)CC1 [Itanapraced],100
12,Cc1ccc(NC(=O)c2ccc(CN3CCN(C)CC3)cc2)cc1Nc1nc(-c2cccnc2)cs1 [Masitinib (mesylate)],100
13,CC/C(=C(\c1ccccc1)c1ccc(OCCN(C)C)cc1)c1ccccc1 [Tamoxifen],100
14,CCN(CC)CCOc1ccc(C(=C(Cl)c2ccccc2)c2ccccc2)cc1 [Clomiphene (citrate)],100
15,Clc1ccc(COC(Cn2ccnc2)c2ccc(Cl)cc2Cl)cc1 (stereo not given) [Econazole (nitrate)],100
16,CC(OC(=O)NCC1(CC(=O)O)CCCCC1)OC(=O)C(C)C (stereo not given) [Gabapentin enacarbil],93
17,CC(C)(C)c1cc(-c2cc(-c3ccc(C(=O)O)cc3)ccc2OCCO)ccc1N1CCCC1 [Trifarotene],100
18,CC(=O)OCC(=O)[C@@]1(O)CC[C@H]2[C@@H]3CCC4=CC(=O)C=C[C@]4(C)[C@H]3C(=O)C[C@@]21C [Prednisone acetate],100
19,C[C@H]1CNCCCN1S(=O)(=O)c1cccc2cncc(F)c12 [Ripasudil],100
20,CCOc1cc(CC(=O)N[C@@H](CC(C)C)c2ccccc2N2CCCCC2)ccc1C(=O)O [Repaglinide],100
